Laboratory results: ChEMBL document CHEMBL1961873, “Compounds: GSK PKIS; Assays: Nanosyn kinase panel” (2012)

Key:
[1] = target: Mitogen-activated protein kinase 3 (Homo sapiens) (UniProt P27361); conditions: at 1 µM;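 also: values are mean percent inhibition of MAPK3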
[2] = target: SRSF protein kinase 3 (Homo sapiens) (UniProt Q9UPE1); conditions: at 0.1 µM
[3] = target: SRSF protein kinase 3 (Homo sapiens) (UniProt Q9UPE1); conditions: at 1 µM
[4] = target: Mitogen-activated protein kinase 14 (Homo sapiens) (UniProt Q16539); conditions: at 0.1 µM
Chain of Mitogen-activated protein kinase 14 (Homo sapiens) (Q16539 whole entry): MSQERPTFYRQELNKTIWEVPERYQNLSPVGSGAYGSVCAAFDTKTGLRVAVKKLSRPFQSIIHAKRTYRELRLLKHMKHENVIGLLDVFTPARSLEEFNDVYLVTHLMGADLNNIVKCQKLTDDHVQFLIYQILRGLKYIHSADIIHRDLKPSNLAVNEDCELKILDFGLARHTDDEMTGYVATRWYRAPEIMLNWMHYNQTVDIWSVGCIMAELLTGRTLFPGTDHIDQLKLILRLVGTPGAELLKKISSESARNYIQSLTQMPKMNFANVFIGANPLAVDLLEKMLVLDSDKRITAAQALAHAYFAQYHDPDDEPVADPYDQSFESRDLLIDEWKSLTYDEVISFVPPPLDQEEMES

[5] = target: Mitogen-activated protein kinase 14 (Homo sapiens) (UniProt Q16539); conditions: at 1 µM
[6] = target: Mitogen-activated protein kinase 11 (Homo sapiens) (UniProt Q15759); conditions: at 0.1 µM
Chain of Mitogen-activated protein kinase 11 (Homo sapiens) (Q15759 whole entry): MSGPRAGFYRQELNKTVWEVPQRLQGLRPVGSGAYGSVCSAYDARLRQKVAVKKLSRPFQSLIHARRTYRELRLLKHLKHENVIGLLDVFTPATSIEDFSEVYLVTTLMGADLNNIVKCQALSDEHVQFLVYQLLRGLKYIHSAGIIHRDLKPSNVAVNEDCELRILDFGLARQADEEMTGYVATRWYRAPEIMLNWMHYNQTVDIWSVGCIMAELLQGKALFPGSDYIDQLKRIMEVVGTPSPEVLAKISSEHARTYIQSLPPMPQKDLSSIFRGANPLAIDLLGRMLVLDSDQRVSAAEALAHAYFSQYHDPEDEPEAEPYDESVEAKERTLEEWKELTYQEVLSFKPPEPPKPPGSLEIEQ

[7] = target: Mitogen-activated protein kinase 11 (Homo sapiens) (UniProt Q15759); conditions: at 1 µM
[8] = target: T1, Mitogen-activated protein kinase 13 (Homo sapiens) (UniProt O15264); conditions: at 0.1 µM
T1 sequence (whole entry): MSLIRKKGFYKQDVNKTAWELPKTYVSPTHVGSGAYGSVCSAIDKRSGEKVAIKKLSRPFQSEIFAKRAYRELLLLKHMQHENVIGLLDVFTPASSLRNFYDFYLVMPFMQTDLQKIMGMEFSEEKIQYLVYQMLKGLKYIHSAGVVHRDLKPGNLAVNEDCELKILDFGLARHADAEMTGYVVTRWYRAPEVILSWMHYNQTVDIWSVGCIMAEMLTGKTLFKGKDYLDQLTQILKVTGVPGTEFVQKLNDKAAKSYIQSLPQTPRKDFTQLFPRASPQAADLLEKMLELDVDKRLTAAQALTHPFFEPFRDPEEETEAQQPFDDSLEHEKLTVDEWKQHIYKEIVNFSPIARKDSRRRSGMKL

[9] = target: T1, Mitogen-activated protein kinase 13 (Homo sapiens); conditions: at 1 µM
[10] = target: T2, Mitogen-activated protein kinase 12 (Homo sapiens) (UniProt P53778); conditions: at 0.1 µM
T2 sequence (whole entry): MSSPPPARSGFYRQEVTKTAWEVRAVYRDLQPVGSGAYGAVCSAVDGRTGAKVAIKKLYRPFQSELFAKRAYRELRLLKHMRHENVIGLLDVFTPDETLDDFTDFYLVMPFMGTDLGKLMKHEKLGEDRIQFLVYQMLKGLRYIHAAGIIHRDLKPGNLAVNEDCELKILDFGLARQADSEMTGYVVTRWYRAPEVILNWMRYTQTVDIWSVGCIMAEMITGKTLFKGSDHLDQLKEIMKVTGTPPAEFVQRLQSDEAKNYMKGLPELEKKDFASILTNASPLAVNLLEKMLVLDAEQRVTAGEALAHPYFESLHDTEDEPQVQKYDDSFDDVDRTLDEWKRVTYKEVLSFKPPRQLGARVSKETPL

Chain of SRSF protein kinase 3 (Homo sapiens) (Q9UPE1 whole entry): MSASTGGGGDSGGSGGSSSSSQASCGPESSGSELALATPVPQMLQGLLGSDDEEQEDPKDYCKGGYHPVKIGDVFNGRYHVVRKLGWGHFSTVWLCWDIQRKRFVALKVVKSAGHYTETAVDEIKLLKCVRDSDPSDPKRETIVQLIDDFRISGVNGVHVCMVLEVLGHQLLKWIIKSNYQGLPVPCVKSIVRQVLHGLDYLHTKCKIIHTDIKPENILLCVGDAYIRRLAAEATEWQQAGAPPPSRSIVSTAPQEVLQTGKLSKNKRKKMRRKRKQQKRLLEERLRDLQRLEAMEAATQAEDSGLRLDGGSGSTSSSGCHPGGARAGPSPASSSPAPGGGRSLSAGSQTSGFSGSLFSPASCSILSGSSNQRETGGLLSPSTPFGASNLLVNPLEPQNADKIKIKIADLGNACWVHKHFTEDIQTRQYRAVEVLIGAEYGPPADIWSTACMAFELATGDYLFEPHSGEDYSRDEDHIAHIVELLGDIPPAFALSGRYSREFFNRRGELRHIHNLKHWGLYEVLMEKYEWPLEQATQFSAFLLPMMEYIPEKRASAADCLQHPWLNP
Chain of Mitogen-activated protein kinase 3 (Homo sapiens) (P27361 whole entry): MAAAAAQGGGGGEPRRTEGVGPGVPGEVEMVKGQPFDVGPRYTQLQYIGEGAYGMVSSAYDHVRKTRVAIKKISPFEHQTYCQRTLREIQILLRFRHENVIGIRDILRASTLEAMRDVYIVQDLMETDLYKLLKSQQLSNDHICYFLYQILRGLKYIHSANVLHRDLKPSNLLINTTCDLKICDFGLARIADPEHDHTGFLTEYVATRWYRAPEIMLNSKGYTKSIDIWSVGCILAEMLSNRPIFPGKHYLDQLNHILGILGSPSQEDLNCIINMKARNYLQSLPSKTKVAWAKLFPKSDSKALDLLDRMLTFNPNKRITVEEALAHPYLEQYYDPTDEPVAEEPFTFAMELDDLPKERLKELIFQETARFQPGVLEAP

Row | Compound | inhibition [1] | inhibition [2] | inhibition [3] | inhibition [4] | inhibition [5] | inhibition [6] | inhibition [7] | inhibition [8] | inhibition [9] | inhibition [10]
1 | NS(=O)(=O)c1ccc(Nc2cc(-c3ccc(O)c(F)c3)n[nH]2)cc1 | -1.26% | -1.38% | 0.03% | -1.03% | -2.41% | -1.5% | 6.83% | -6.82% | -4.19% | -2.85%
2 | Cc1ccc(NC(=O)c2ccoc2)cc1-c1ccc(C(=O)NCC2CC2)cc1 | 2.32% | -2.54% | -1.92% |  |  | 27.8% | 61.2% | 2.82% | 0.81% | 2.37%
3 | CN1CCN(CCCNc2nc3ccc(Oc4ccc(NC(=O)Nc5cc(C(F)(F)F)ccc5F)cc4)cc3[nH]2)CC1 | 0.83% | 2.09% | 4.1% | 8.14% | 51.8% | 5.1% | 22.1% | 0.46% | 1.31% | -0.38%
4 | CS(=O)(=O)CCNCc1cc(-c2cc3c(Nc4ccc(OCc5cccc(F)c5)c(Cl)c4)ncnc3s2)cs1 | 4.92% | 0.81% | -0.39% | 7.29% | 8.32% | 1.8% | 3.36% | 5.45% | 6.67% | 4.58%
5 | COc1ccc2cc(-c3c(-c4ccncc4)nc(-c4ccc([S+](C)[O-])cc4C)n3C)ccc2c1 (stereo unspecified) | 0.97% | -0.41% | 0.96% | 8.81% | 8.45% | -1.91% | 9.09% | 0.73% | -0.19% | -2.44%
6 | O=C1NC(=O)C(c2cccc(Cl)c2)=C1Nc1ccc(Cl)c(C(=O)O)c1 | 3.9% | -2.79% | 0.44% | 1.44% | 4.72% | 3.66% | 4.6% | 1.21% | 0.67% | 5.9%
7 | CN(C)CCOc1ccc(-c2cc(-c3ccc4c(c3)CCC4=NO)c(-c3ccncc3)o2)cc1 | 1.25% | -6.42% | -1.92% | -0.58% | 0.13% | -0.55% | 1.57% | -1.01% | -2.49% | -0.25%
8 | COc1cc2ncn(-c3cc(OCCc4ccccc4)c(C(N)=O)s3)c2cc1OC | 0.82% | -1.68% | 0.18% | 4.09% | 13.1% | 3.65% | 2.87% | 4.25% | 1.8% | -0.53%
9 | COc1ccc(C2=C(N3CCc4ccccc43)C(=O)NC2=O)cc1 | 5.25% | 0.52% | 1.43% | 3.41% | 12.2% | 4.81% | 8.67% | -0.17% | 3.67% | 12%
10 | Clc1ccc(CNc2nccc(-c3cnn4ncccc34)n2)cc1 | 1.44% | -0.1% | -3.75% | 2.58% | 7.97% | 1.06% | 6.53% | -0.19% | 2.4% | 0.66%
11 | COc1cc(N2CCN(C(C)C)CC2)ccc1Nc1nc(Nc2ccc(F)cc2C(=O)NC[C@@H](O)CO)c2cc[nH]c2n1 | 5.1% | -4.86% | 2.68% | 2.09% | 9.88% | 4.89% | 6.16% | -0.21% | 4.89% | -2.16%
12 | NC(=O)c1cc(-c2ccncc2)cc(-c2ccccc2)c1N | 5.5% | -0.96% | -0.93% | 6.9% | 14.9% | 6.98% | 14.8% | 2.69% | 5.81% | 0.76%
13 | C/C(Nc1ccc(S(N)(=O)=O)cc1)=C1/C(=O)Nc2ccccc21 | 0.88% | -1.51% | -1.15% | 2.61% | 3.43% | 1.67% | 7.87% | -0.85% | -1.14% | -1.08%
14 | C#Cc1cccc(Nc2ncnc3ccc(OCCCCNCCS(C)(=O)=O)cc23)c1 | 5.78% | -1.8% | -2.44% | 3.36% | 13.9% | 4.69% | 7.25% | 6.43% | 4.8% | 1.66%
15 | Fc1ccc(-c2nc3n(c2-c2ccncc2)CCS3)cc1 | 4.33% | -1.07% | -0.89% | 19.8% | 67.4% | 8.81% | 13.1% | 1.46% | 5.36% | 1.62%
16 | NS(=O)(=O)c1ccc(N/N=C2\C(=O)Nc3ccc(C(=O)NCCCn4ccnc4)cc32)cc1 | 15.9% | -1.4% | 0.48% | 1.52% | 7.84% | 5.07% | 9.47% | 1.23% | 6.17% | 2.29%

Row | Compound | inhibition [1] | inhibition [2] | inhibition [3] | inhibition [4] | inhibition [5] | inhibition [6] | inhibition [7] | inhibition [8] | inhibition [9] | inhibition [10]
17 | C[C@@H](Oc1cc(-n2cnc3ccc(OC4CCN(C)CC4)cc32)sc1C(N)=O)c1ccccc1Cl | 4.52% | -2.03% | -0.98% | 9.29% | 10.7% | 2.89% | 3.75% | 4.78% | 6.01% | 4.13%
18 | COc1ccc2ncn(-c3cc(O[C@H](C)c4ccccc4Cl)c(C(N)=O)s3)c2c1 | 3.04% | -3.56% | -0.27% | 6.99% | 6.3% | 2.23% | 4.3% | 5.14% | 4.31% | 3.31%
19 | COc1cccc(-n2cnc3c(N/N=C/c4ccncc4)ncnc32)c1 | 2.27% | -0.93% | 0.28% | 2.63% | -0.98% | 1.35% | 0.89% | -0.64% | -2.04% | -1.4%
20 | CNC(=O)c1cncc(/C=C/c2c(C)cccc2C)c1 | 3.65% | -0.82% | 2.87% | 1.86% | 7.55% | 0.94% | 2.24% | -0.85% | -0.13% | -0.99%
21 | CCS(=O)(=O)c1ccc(OC)c(Nc2ncc(-c3ccccc3Cl)o2)c1 | 0.91% | 0.64% | 3.28% | 7.68% | 12.2% | 2.55% | 5.3% | 1.24% | 1.41% | 5.31%
22 | O=C1Nc2ccc(I)cc2C1=Cc1cc(Br)c(O)c(Br)c1 | 96.8% | 3.61% | 0.2% | 5.09% | 8.57% | 1.97% | 4.59% |  | 4.77% | 3.23%
23 | Cc1ccc(C(=O)NC(C)C)cc1-c1ccc(C(=O)NCC2CC2)cc1 | -0.93% | 1.71% | -0.59% |  |  | 4.42% | 37% | -4.48% | -4.39% | -2.72%
24 | NCc1ccc(-n2c(-c3nonc3N)nc3cnccc32)cc1 | 5.64% | -0.85% | -1.47% | 4.72% | 10% | 5.07% | 11% | 2.2% | 7.37% | 3.52%
25 | NC(=O)c1cc(-c2ccc(F)cc2)cc(-c2ccncc2)c1N | 3.05% | -2.8% | -1.27% | 6.13% | 8.6% | 2.26% | 5.45% | 2.57% | 3.93% | 4.51%
26 | O=C(Nc1n[nH]c2nc(-c3ccc(O)cc3)c(Br)cc12)C1CC1 | 5.57% | -1.04% | 7.81% | 6.42% | 16% | 11.1% | 38.8% | 8.19% | 32.6% | 1.76%
27 | COc1cc2ncn(-c3cc(OCc4ccccc4C(F)(F)F)c(C(C)=O)s3)c2cc1OC | 3.87% | -2.61% | 1.07% | 4.86% | 3.85% | 5.8% | 4.79% | 2.82% | 2.04% | 2.87%
28 | c1ccc(Oc2ccc(Nc3ncc(-c4ccccc4)o3)cc2)cc1 | 1.29% | 0.57% | 0.33% | 5.45% | 8.09% | -0.05% | 4.25% | 1.2% | 0.96% | -0.32%
29 | COc1cc2ncn(-c3cc(OCc4cccs4)c(C(N)=O)s3)c2cc1OC | 4.45% | 0.87% |  | 16.9% | 12.3% | 3.88% | 5.4% | 0.78% | 1.21% | 2%
30 | CCc1nccc2c1nc(-c1nonc1N)n2CC | 1.77% | -1.38% | -1.65% | 3.67% |  | 2.18% | 1.56% | -1.2% | 1.58% | -1.3%
31 | Cc1ccc(C(=O)NC2CCC2)cc1-c1ccc(C(=O)NCC2CC2)cc1 | 2.32% | -2.8% | -1.15% |  |  | 10.7% | 48.2% | 1.41% | 2.78% | 3.67%
32 | NS(=O)(=O)c1ccc(N/N=C2\C(=O)Nc3ccc(-c4cnco4)cc32)cc1 | 3.04% | -2.14% | -0.18% | 2.88% | 2.83% | 0.43% | 2.84% | 2.15% | 2.61% | 2.22%
